Consider 40 molecules from PubChem BioAssay (NCI).

About 83,000 compounds went through this panel and 20% of them were active in at least one assay; those are over-represented in the sample as a whole.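 Step 1: grow cells in 96-well plates. Step 2: add test compound at a single concentration. Step 3: incubate 48 h. Step 4: record percent growth.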 Values without a mark were called inactive. Calls of active or inactive are those of the source. How the source made its calls: active means growth percent below 10; inactive means the rest.

This assay deals with SF-268 CNS. Briefly: NCI-60 one-dose screen, 48 h (100 = growth as untreated, 0 = no growth, -100 = all killed). The note with it: 10 µM unless noted.
Take `C=C(C)[C@@H]1CC[C@]2(C(=O)NCCNCCN)CC[C@]3(C)[C@H](CC[C@@H]4[C@@]5(C)C/C(=C/c6ccncc6)C(=O)C(C)(C)[C@@H]5CC[C@]43C)[C@@H]12`: the growth was 88.5%.

Regarding `CS(=O)(=O)C1=CN(CCO)C(=O)N2CCCN=C12`, the growth was 97.2%.

In the case of `Cc1ccc(Sc2nnc(/N=C3\C(=O)Nc4ccccc43)s2)cc1`, the growth was 98.9%.

As for `CCOc1nc(-c2ccccc2)cc2c(O)c(C(=O)NN)[nH]c(=O)c12`, the growth was 86.2%.

As to `O=C1Nc2ccc(Br)cc2/C1=N/c1n[nH]c(=S)s1`, the growth is 91.5%.

For the molecule `CCCCCCCCCCCCCCCC(N)c1ccccc1` (stereo not given), the growth is -38.9% (active).

Turning to `CCc1n(Cc2ccc3ccccc3c2)cc[n+]1Cc1ccc2ccccc2c1`, the growth was 12.5%.

On to `Cc1ccc(-c2nc(N3CCNCC3)c3oc(-c4ccccc4)nc3n2)cc1`, for which the growth was 7.93% (active).

For `O=C(OCc1ccc2cccc(O)c2n1)N1CCN(C(=O)c2cc3cc(F)ccc3[nH]2)CC1`, the growth is -73.4% (active).

For `CN1CCN(Cc2ccc(NC(=O)c3cncc(C#Cc4cnc(N)c5ccccc45)c3)cc2C(F)(F)F)CC1`, the growth was -61.1% (active).

Consider `CO/N=C(/C)c1ccc(NC(=O)CSc2nnc(-c3ccncc3)n2-c2ccccc2)cc1`, for which the growth was 13.4%.

In the case of `CC(=O)OC[C@]12CCC(C)(C)C[C@H]1[C@@]1(O)[C@H](O)C[C@@H]3[C@@]4(C)CCCNC(C)(C)[C@@H]4CC[C@@]3(C)[C@]1(C)CC2`, the growth was 106%.

For the molecule `COc1cc(-n2cc(-c3cc(O)c(C/C=C(\C)CCC=C(C)C)c(O)c3)nn2)cc2c1O[C@]1(C)CC[C@@H](O)C(C)(C)[C@H]1C2`, the growth is 20.9%.

Consider `CC(=O)c1cc(O)c2ccccc2c1O`, for which the growth was 124%.

In the case of `CC[C@]12C=CCN3CC[C@@]4(c5cc(NC(=O)CCC(=O)OCc6cn(Cc7ccc(F)cc7)nn6)c(OC)cc5N(C)[C@H]4[C@@](O)(C(=O)OC)[C@@H]1OC(C)=O)[C@@H]32`, the growth was 95.7%.

Consider `Cc1nn(-c2ccccc2)c(Oc2ccccn2)c1-c1nc2ccccc2s1`, for which the growth was 92.9%.

Consider `O=C(Cn1c2c(c3ccccc31)CCCC2)Nc1ccc(-c2nc3ccccc3s2)cc1`, for which the growth is 97.6%.

As to `N#Cc1c(N)nnn1Cc1cc(=O)oc2c1ccc1ccccc12`, the growth is 98%.

`O=C1N[C@@H]2NC(=[N+]3CCOCC3)N[C@@H]2N1`: the growth is 100%.

With `CCN1C(=O)N(CC)C2C1NN=c1s/c(=C\c3ccc(Cl)cc3Cl)c(=O)n12` (stereo not given), the growth was 42.3%.

On to `CC1=C(Nc2ccc(N3CCN(C)CC3)cc2)C(=O)c2cncnc2C1=O`, for which the growth was 102%.

Consider `O=c1oc2ccccc2cc1C1=NN=C(SCc2ccccc2)SC1`, for which the growth was 97.1%.

Turning to `O=C(O)CNC1=C(Cl)C(=O)c2ccccc2C1=O`, the growth is 103%.

For `N#CC1=C(c2ccc(Cl)cc2)Nc2c(c(-c3ccc(Cl)cc3)nn2-c2ccccc2)C12C(=O)Nc1ccc(Cl)cc12` (stereo not given), the growth is 38.2%.

For the molecule `C=C(C)[C@@H]1CC[C@]2(C(=O)O)CC[C@]3(C)[C@H](CC[C@@H]4[C@@]5(C)C[C@@H](Cc6cn(CCO[C@@H]7O[C@H](COC(C)=O)[C@H](OC(C)=O)[C@H](OC(C)=O)[C@H]7OC(C)=O)nn6)[C@H](O)C(C)(C)[C@@H]5CC[C@]43C)[C@@H]12`, the growth is 61.2%.

Take `Cc1ccc(NC(=S)NNC(=S)NNc2ccccc2)cc1C`: the growth is 55.1%.

In the case of `CCC(C)N(c1ccc(Cl)cc1)c1nc(-c2ccc(Br)cc2)cs1` (stereo not given), the growth was 97.1%.

As to `c1ccc(CNc2c3ccccc3nc3ccccc23)cc1`, the growth was 62.6%.

As to `C=C(C)[C@@H]1CC[C@]2(C(=O)NCC#CCN3CCN(C)CC3)CC[C@]3(C)[C@H](CC[C@@H]4[C@@](C)(CCC#N)[C@H](C(=C)C)CC[C@]43C)[C@@H]12`, the growth is 62.4%.

Consider `O=C1C(Cl)=C(Nc2ccc(O)cc2)C(=O)N1Cc1ccc(Cl)cc1`, for which the growth is 57.5%.

For `O=Cc1ccc([N+](=O)[O-])s1`, the growth was 96.6%.

Regarding `COc1cc(/C=C\c2cc(/C=C\c3ccc(O)c(OC)c3)n(C(=O)COc3ccc(Cl)cc3Cl)n2)ccc1O`, the growth was 20.2%.

Regarding `CC1(c2ccccc2O)NN=C(/N=C/c2cccc([N+](=O)[O-])c2)N1C(Cc1c[nH]c2ccccc12)C(=O)O` (stereo not given), the growth is 95.7%.

Take `COC(=O)CNC(=O)[C@H](Cc1ccccc1)NCc1ccncc1`: the growth is 107%.

Regarding `O=C(Nc1cccnc1Nc1ccc(F)cc1)c1cn(Cc2cccc(Oc3ccccc3)c2)nn1`, the growth was 54.8%.

Turning to `COc1ccc(-c2cn(-c3cc(OC)c(OC)c(OC)c3)c(=O)n2C(C)=O)cc1`, the growth is 107%.

Turning to `COc1ccc(-c2nnc3n(C)c(=O)c4ccccc4n23)cc1N`, the growth is 55.8%.

On to `CCN(CC)c1ccc(/C=C/C(=O)c2ccc(Nc3nc(Nc4ccccc4)nc(Nc4ccccc4)n3)cc2)cc1`, for which the growth is 62.1%.

With `COP(=O)(OC)C(C)(C)CC(=O)CC(C#N)(C#N)C(C#N)C#N`, the growth is 98%.

Take `N#CC1CCc2c(c(-c3cn[nH]c3C(F)(F)F)nc3c(F)cc4[nH]ncc4c23)C1` (stereo not given): the growth is 23.1%.
